NPSR antag: blocks cAMP signaling of the human neuropeptide S receptor | actives 1% (n = 220,000) | CHO-NPSR cells, cAMP TR-FRET, antagonist mode | AID 1461 | Potency, µM (titrated, usually from 38.3 µM), for the others: top-dose activity change, negative = inhibition, usual class: inhibitors; active means well fitted curve in the direction sought with a large enough effect; inconclusive means small, poorly fitted or top-dose-only effect, or another doubt; inactive means no such curve, though single readings can be large; an effect the other way counts as inactive or inconclusive; further: potency means the concentration at half of the fitted maximal effect; nearly all actives have a fitted effect of over 50% in size
HPGD inh: blocks human HPGD enzyme activity; P15428; purified HPGD, NADH fluorescence kinetic, PGE2 substrate; Potency, µM, inactives show at the top dose activity change, negative = inhibition, most hits filed as inhibitors; actives 4.3% (n = 150,000); further: potency means the concentration at half of the fitted maximal effect
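NADH formation kinetics: reaction with 30 uM PGE2 and 1 mM NAD+ (final), 20 nM enzyme, Tris-HCl pH 8 with Tween 20, after 15 min compound preincubation at room temperature. Fluorescence change, last versus first of five reads.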
IMPase cell inh: IMPase inhibition in cells. P97697. CHO-M1 cells, IP1 accumulation, HTRF TR-FRET ratio. inhibition (IP1 accumulation), % at 46.1 µM. 120,000 tested, under 10 active; active means well fitted curve in the direction sought with a large enough effect in the signal ratio, not every such curve was filed as active; inconclusive means small, poorly fitted or top-dose-only effect, or a change in a side signal; inactive means no such curve, though single readings can be large or run the other way; the % refers to the signal ratio;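 further: cells stimulated with carbachol in lithium chloride buffer; plate controls were DMSO basal wells for no effect and reference inhibitor wells for full effect; higher means more IMPase inhibition seen as more IP1 and lower FRET ratio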
Target sequence (P97697 whole entry, looked up): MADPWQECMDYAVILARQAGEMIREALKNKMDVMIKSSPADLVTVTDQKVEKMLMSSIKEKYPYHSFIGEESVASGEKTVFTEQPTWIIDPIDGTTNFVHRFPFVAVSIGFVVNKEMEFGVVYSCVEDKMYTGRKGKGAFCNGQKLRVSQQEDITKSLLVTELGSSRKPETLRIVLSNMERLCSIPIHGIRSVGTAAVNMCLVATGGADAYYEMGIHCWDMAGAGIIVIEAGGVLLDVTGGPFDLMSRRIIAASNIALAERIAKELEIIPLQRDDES
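Seeded CHO-M1 cells were dosed with compound at up to 46 uM, stimulated with carbachol for 30 min, then lysed in IP-One detection reagents. Higher IP1 lowers the TR-FRET signal.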
IMPase Li cell: IMPase inhibition in cells with lithium potentiation; CHO-M1 cells, IP1 TR-FRET (IP-One), carbachol + lithium; actives 0.35% (n = 210,000); AID 1457; Potency, µM (highest dose often 59.4 µM), for the others: at the top dose activity, negative = IMPase inhibition, hits mostly inhibitors; active means well fitted curve in the direction sought with a large enough effect; inconclusive means small, poorly fitted or top-dose-only effect, or another doubt; inactive means no such curve, though single readings can be large; an effect the other way counts as inactive or inconclusive;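 further: IP1 builds up when IMPase is blocked and the TR-FRET signal falls; potency means the concentration at half of the fitted maximal effect; plate controls were basal vehicle for no effect and high inhibitor control for full effect; nearly all actives have a fitted effect of over 50% in size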
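Test compounds were applied to CHO-M1 cells previously cultured for 16–30 h at 2000 per well. A small lithium amount accompanied them; after 30 min at 37C, IP1 was quantified by TR-FRET.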
PNC assembly inh: inhibitors of perinucleolar compartment assembly; PC3M PTB-GFP, PNC prevalence imaging, 16 h; active compounds read low; activity change (PNC), negative = inhibition, % at 10 µM; actives 3.1% (n = 140,000);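 active means readout at or below -70, meaning at least 70% loss of cells showing the perinucleolar compartment, a nuclear body marking cancer cells; inconclusive means readout between -30 and a set limit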;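 further: plate controls were DMSO wells for no effect and camptothecin positive control wells for full effect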
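Read-out is percentage of cells bearing a perinucleolar compartment, from automated 20x imaging of fixed, Hoechst-stained PC3M PTB-GFP cells. Cells were seeded 4 h, then exposed 16 h to compound (23 nl of library stock) in duplicate plates.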
ALDH1A1 inh: ALDH1A1 (human) enzyme inhibition; Potency, µM (doses to about 75.3 µM), for inactives: top-dose activity, negative = inhibition, usual class: inhibitors; AID 1030; Purified ALDH1A1, NADH fluorescence, propionaldehyde substrate; actives 7.3% (n = 220,000); P00352;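 further: potency means the concentration at half of the fitted maximal effect; plate controls were no enzyme wells and a reference inhibitor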
Target sequence (P00352 whole entry, looked up): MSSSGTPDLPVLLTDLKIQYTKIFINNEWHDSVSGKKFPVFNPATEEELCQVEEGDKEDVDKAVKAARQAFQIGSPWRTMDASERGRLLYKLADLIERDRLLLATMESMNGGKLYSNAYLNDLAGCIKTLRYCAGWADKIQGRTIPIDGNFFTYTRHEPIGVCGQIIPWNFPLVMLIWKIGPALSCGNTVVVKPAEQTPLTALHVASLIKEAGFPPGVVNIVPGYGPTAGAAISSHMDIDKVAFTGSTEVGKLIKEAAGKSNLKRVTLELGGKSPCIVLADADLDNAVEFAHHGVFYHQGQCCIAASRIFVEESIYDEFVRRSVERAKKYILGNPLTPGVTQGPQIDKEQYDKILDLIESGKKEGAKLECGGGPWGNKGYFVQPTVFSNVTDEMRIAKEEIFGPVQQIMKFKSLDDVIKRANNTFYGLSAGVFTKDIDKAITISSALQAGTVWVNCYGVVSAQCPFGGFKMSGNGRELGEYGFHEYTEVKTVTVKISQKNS
* = called active by the depositor; ? = inconclusive; . = not tested or not shown; [ ] = dose if it differs, or a comment. Rows were chosen to be rich in hits. Some 11% of all compounds tested hit in one or more screens of this group. Unless noted, the call rests on the fitted dose curve; in most records, active means well fitted inhibition curve with a large enough effect (not every such curve was filed as active); inconclusive means small, poorly fitted or top-dose-only effect, or another doubt; inactive means no such curve, though single readings can be large or run the other way. Unless noted, on the % scale 0 is the no-effect control and ±100 the full control effect.

SMILES	NPSR antag	HPGD inh	IMPase cell inh	IMPase Li cell	PNC assembly inh	ALDH1A1 inh
COc1ccc2c(c1)c(CCN1C(=O)c3ccccc3C1=O)cn2C(=O)c1ccco1	?	?	-10	8.9µM*	-3	?
CC(C)c1nnc(SCC(=O)Nc2ccc3c(c2)OCO3)n1C	-6%[46.1 µM]	-8%	1	3%	-100*	4%
C[C@@H]1CC=C[C@H]2[C@H]1C(=O)N(Cc1ccccc1)[C@H]2c1ccc2ccccc2c1Br	10µM*	.	.	.	.	.
COc1ccc(OC)c(S(=O)(=O)Nc2cc3c(C(C)=O)c(C)oc3c3ccccc23)c1	.	.	6	.	.	.
NC(=O)NC(=O)CC1S/C(=N/N=C2/NC(=O)CS2)NC1=O (stereo not drawn)	12%	.	.	6%	.	1%
Cc1cc(C)c2cc(C)c(SCC(=O)NCc3ccco3)nc2c1	49%	.	.	10%	.	14µM*
COc1ccc(NC2=NCC(=O)N2c2ccccc2)c(OC)c1	-8%[46.1 µM]	2%	7	-17%[38.3 µM]	-94*	3%
COc1ccc(CC(NC(C)=O)C(=O)NC2CCN(c3ncccc3[N+](=O)[O-])CC2)cc1 (stereo not drawn)	6%	.	.	5%	.	6.3µM*
O=C(CN1CCc2ccccc21)NCc1ccc2c(c1)OCO2	23%	-18%	.	2%	-19	?
FC(F)(F)c1ccc(-n2ccnc2)nc1	-19%[46.1 µM]	5%	-7	7%[38.3 µM]	-4	3%
NC(=O)c1ccc(-n2nnnc2Oc2ccc(Br)cc2)cc1	-3%	.	.	0%	.	6%
O=C(Nc1cccc(S(=O)(=O)c2cccc(NC(=O)c3ccco3)c2)c1)c1ccco1	-17%	.	.	.	.	.
O=C(c1ccc(Cl)cc1Cl)N1CCC(c2nc3c(nnn3Cc3ccco3)c(=O)[nH]2)CC1	-17%[46.1 µM]	20µM*	-1	17%	?	2%
CCOC(=O)c1ccc2c(c1)C(=O)N(C1CCCCC1)C2=O	-19%[46.1 µM]	-8%	8	-1%[38.3 µM]	-9	22µM*
COc1cccc(C(C(=O)NC2CCCC2)N(Cc2ccc(C)cc2)C(=O)c2ccco2)c1OC (stereo not drawn)	-31%	-5%	10	9%	48	-3%
O=C(CN1C(=O)C2CC=CCC2C1=O)Nc1nnc(SCc2c(Cl)cccc2Cl)s1 (stereo not drawn)	-17%[46.1 µM]	?	-9	19%[38.3 µM]	-19	4%
C=CCN1C(=O)/C(=C/C=C2/N(CC)c3ccc(S(=O)(=O)N(C)C)cc3N2CC)SC1=S	-44%	.	.	22%	.	2.8µM*
c1csc(CNc2ncnc3ccc(-c4ccc5c(c4)OCO5)cc23)c1	.	?	.	6%	.	?
CC1(C)Cc2c(C#N)c(SCC(=O)c3ccccc3)nc(N3CCOCC3)c2CS1	-21%[46.1 µM]	-27%	0	24%[38.3 µM]	-22	13µM*
CCOc1ccc(C(=O)OCc2nnc(-c3cccs3)o2)cc1OC	-17%[46.1 µM]	25µM*	14	-7%[38.3 µM]	?	1%
CC1(C)CC(=O)C(C=NCCN2CCN(C3CC(=O)N(c4ccc(Cl)c(Cl)c4)C3=O)CC2)=C(O)C1 (stereo not drawn)	-20%	.	.	3%	.	22µM*
O=C(NCc1ccccc1)C1=C[C@H](c2ccc3c(c2)OCO3)C[C@H](OCCCCO)O1	8%	.	.	3%	.	?
Cc1ccc(OCC(=O)N2N=C(c3ccc(Cl)cc3)CC2c2ccco2)c([N+](=O)[O-])n1 (stereo not drawn)	-35%	.	.	6%	.	?
CC(=O)OCC(=O)[C@@]12OC3(CCCC3)O[C@@H]1C[C@H]1[C@@H]3CCC4=CC(=O)C=C[C@]4(C)[C@@]3(F)[C@@H](O)C[C@@]12C	4µM*	-11%	.	9%	27	4%
S=c1[nH]nc(-c2ccc(Br)cc2)n1Cc1ccccc1	-31%	.	.	20%	.	?
SMILES	NPSR antag	HPGD inh	IMPase cell inh	IMPase Li cell	PNC assembly inh	ALDH1A1 inh
COC(=O)c1cccnc1-n1c(=O)c2cccnc2n(Cc2ccc([N+](=O)[O-])cc2)c1=O	-1%	.	.	3%	.	12%
CC(C)CC(=O)NC(=S)Nc1ccc(NC(=O)c2ccco2)cc1	-4%	14µM*	.	-5%	8	-7%
CC(=O)/C=C\c1cn(-c2ncc(C(F)(F)F)cc2Cl)c2ccccc12	?	32µM*	5[1.84 µM]	5%[38.3 µM]	-124*	-7%
CNC(=S)N/N=C1\C(=O)c2cccc3cccc1c23	3.2µM*	-16%	7	22%[38.3 µM]	-11	?
Cc1csc(SCC(=O)NC(=O)NC2CCCC2)n1	4%	.	.	3%	.	?
CCCN1C(=O)c2cc(C(=O)NC3CCCCCC3)ccc2C1O (stereo not drawn)	0%[46.1 µM]	-6%	7	-4%[38.3 µM]	-22	16µM*
Cc1ccc(S(=O)(=O)Cc2c(C)noc2C)cc1	-11%[46.1 µM]	-15%	16	7%[38.3 µM]	13	3%
O=c1c2ccccc2oc2ccccc12	.	?	.	-2%	.	?
CCn1c(=O)cc(C(=O)OC)sc1=Nc1ccc(F)c(F)c1	-8%[46.1 µM]	-26%	11	7%[38.3 µM]	38	-15%
CN1C(=O)SC(Nc2ccccc2)C1=O (stereo not drawn)	?	2%	1	5%	26	32µM*
CCOCCCNC(=S)N(Cc1ccco1)Cc1cc2cc3c(cc2[nH]c1=O)OCCO3	30%	.	.	5%	.	?
Cc1cccc(Cn2nnc3c2C(=O)c2ccccc2C3=O)c1	21%	14µM*	13	13%	26	-5%
CN(Cc1c(F)cccc1Cl)c1ccc(S(=O)(=O)N2CCOCC2)cn1	?	14%	7	27%[38.3 µM]	?	?
O=[N+]([O-])c1cc(/C=N/n2c(-c3cccnc3)n[nH]c2=S)ccc1Cl	-18%	4µM*	7	3%	-12	2µM*
CC(=O)N1CC=CC1(C)C(=O)NCc1cc(F)cc(C(F)(F)F)c1 (stereo not drawn)	5%	-13%	.	-2%	9	-3%
CCCC(=O)c1cc2ccccc2oc1=O	8%[46.1 µM]	-19%	0	-6%[38.3 µM]	-24	-2%
O=C(c1ccccc1)N1CCC(c2nc3c(nnn3Cc3ccco3)c(=O)[nH]2)CC1	-4%[46.1 µM]	14µM*	2	4%[38.3 µM]	-2	-6%
O=C(NNC(=O)C1CC2CCC1C2)c1sc2ccccc2c1Cl (stereo not drawn)	-17%	-10%	-13	14%	-17	25µM*
CN1CCN(C2=C(Cl)C(=O)N(CCc3ccccc3)C2=O)CC1	-8%[46.1 µM]	-12%	9	12%	2	?
Cc1cc(C)nc(SCC(=O)c2ccc(O)cc2O)n1	-10%[46.1 µM]	-19%	1	-4%[38.3 µM]	-92*	11%
O=C1c2ccccc2C(=O)N1CCCc1nc(-c2ccncc2)no1	-5%[46.1 µM]	-5%	?	5%[38.3 µM]	?	-6%
Cc1ccccc1-n1c(-c2ccncc2)n[nH]c1=S	-7%[46.1 µM]	?	9	13%[38.3 µM]	?	16µM*
CCCC(=O)Nc1ccc(NC(=O)CCc2ccccc2)cn1	-6%[46.1 µM]	-10%	-5	-4%[38.3 µM]	-114*	-4%
CCOc1ccc(NS(=O)(=O)c2ccc(OC)c(C)c2)cc1	-18%[46.1 µM]	-13%	3	26%[38.3 µM]	42	?
